Measurements from PubChem BioAssay AID686978 (National Center for Advancing Translational Sciences (NCATS), 2013).
About 64,000 (15%) of roughly 420,000 compounds were called active. About 27% were inconclusive and are not listed. Not all results are given here. A number with no mark means an inactive call. The call rests on the fitted dose curve; in most records, active means well fitted inhibition curve with a large enough effect; inconclusive means small, poorly fitted or top-dose-only effect; inactive means flat fitted curve, though single readings scatter.
On the % scale 0 is the no-effect control and ±100 the full control effect; potency means the concentration at half of the fitted maximal effect.

Assay: qHTS for Inhibitors of human tyrosyl-DNA phosphodiesterase 1 (TDP1): qHTS in cells in absence of CPT; further: nearly all actives have a fitted effect of over 55% in size
Details: DT40 Tdp1-/- hTDP1 cells, no CPT, ATP luminescence, 48 h; activity change, negative = growth inhibition: at 46.2 µM (top of the series)
Description: Human tyrosyl-DNA phosphodiesterase 1 (TDP1) is a novel repair gene, and we propose to use it as a new target for anticancer drug development. TDP1 is not an essential protein, but under treatment with topoisomerase I poison (camptothecin: CPT), TDP1 works as a critical factor for cell survival. To directly identify novel TDP1 inhibitors active in a cellular environment, we have knocked-out the Tdp1 gene in chicken DT40 cells (Tdp1-/-) and generated a complemented counterpart cells that contains a stable transfection of the human TDP1 gene (Tdp1-/-;hTDP1 cells). For the primary screen, Tdp1-/-;hTDP1 cells will be exposed to small molecules in the presence or absence of CPT, and their growth kinetics will be evaluated after 48 hours by measuring ATP activity. […] The hit compounds will then be evaluated in the presence or absence of CPT using Tdp1-/- cells. […] In tertiary assays, biochemical gel-based assays will be used to assess whether the hit compounds specifically target TDP1.
To this end, we have screened this cell line against the MLSMR in two primary screens. In one screen we add CPT and in the other we screen in the absence of CPT; this AID represents the screen where CPT was absent.
NIH Chemical Genomics Center [NCGC]
NIH Molecular Libraries Probe Centers Network [MLPCN]
Assay Submitter (PI): Yves Pommier, NCI
DT40-hTDP1 cells without 20 nM Camptothecin (add 20 microL of DMSO in 1 L of cell culture medium) were dispensed at 400 cells/5microL/well in tissue culture treated 1536-well white wall/solid bottom assay plates (Greiner Bio-One North America, NC, U.S.A.) using a Multidrop Combi 8 channel dispenser (Thermo Fisher, Waltham, MA, USA). 23 nL compounds and controls were transferred using the pin tool (Kalypsys, San Diego, CA, USA) to the assay plates. The assay plates were then incubated at 37 masculineC for a minimum 48 hr. Three microL of Cell Titer Glo solution was added to the plates and incubated at RT in dark for 30 min. Luminescence was read using ViewLux (Perkin Elmer) with 1 sec exposure slow speed, high gain and 2x binning.
For `Cc1cc(C)n(C(=O)CCNC(=O)c2ccccc2Cl)n1`, the “activity change, negative = growth inhibition” value was -11.5%. For `O=C(O[C@H]1[C@H](Cc2ccccc2)NS(=O)(=O)[C@H]2C[C@@H]3C=C[C@]12O3)c1ccc([N+](=O)[O-])cc1`, the “activity change, negative = growth inhibition” value was -23.4%. For `CC1(C)C(=O)C2(CCCCC2)C(=O)OC1c1cccs1` (stereo not given), the “activity change, negative = growth inhibition” value was -15.1%. With `CC(=O)Oc1c2c(c3c(c1CC=C(C)C)O[C@@]14C(=CC5CC1C(C)(C)OC4(C/C=C(\C)C(=O)O)C5=O)C3=O)OC(C)(CCC=C(C)C)C=C2` (stereo not given in full) the Potency was 1.3 µM (active). For `CC(=O)NC1(c2ccc(F)cc2)CCN(C(=O)c2c(F)cccc2F)CC1`, the “activity change, negative = growth inhibition” value was -1.26%. For `COC(=O)[C@@]1(Cc2ccc(OC)cc2)[C@H]2c3cc(C(=O)N4CCCC4)n(Cc4ccc(OC(F)(F)F)cc4)c3C[C@H]2CN1C(=O)c1ccccc1`, the Potency was 18.4 µM (active). In the case of `Cc1cc(C)c(S(=O)(=O)Nc2c(C)n(C)n(-c3ccccc3)c2=O)cc1[N+](=O)[O-]`, the “activity change, negative = growth inhibition” value is reported as -2.01%. For `Cc1cc(C)n(-c2ccc(NC(=O)C3CCCCN3C(=O)c3cccs3)cc2)n1` (stereo not given), the “activity change, negative = growth inhibition” value was -24.6%. In the case of `O=C(CSc1nnc(-c2cccnc2)n1Cc1ccco1)c1ccc(Cl)cc1`, the Potency is reported as 25.9 µM (active). For `COC(=O)c1ccc(C2NC(=O)NC(C)=C2C(=O)N(C)C)cc1` (stereo not given), the “activity change, negative = growth inhibition” value was -2.25%. In the case of `O=C(O)c1ccc(Cn2cnc3c(=S)nc[nH]c32)cc1`, the “activity change, negative = growth inhibition” value is reported as 3.13%. With `NC(=O)c1nsc(C(=O)N(CCCN2CCOCC2)C(C(=O)NC2CCCCC2)c2ccc(Cl)cc2)c1N` (stereo not given) the “activity change, negative = growth inhibition” value was 1.3%. For `CCOC(=O)CCC(=O)OCC(=O)NC(C)C1CC2CCC1C2` (stereo not given), the “activity change, negative = growth inhibition” value was -12.4%. With `CS(=O)(=O)Nc1ccc(C(=O)N2CCCC2)cc1` the “activity change, negative = growth inhibition” value was 1.79%. For `CCOC(=O)c1ccc(NC(=S)N2CCN(c3ccccn3)CC2)cc1`, the “activity change, negative = growth inhibition” value was -3.2%. With `CC(C)(C)c1cc(NC(=O)NN2CCOCC2)nn1-c1c(Cl)cc(Cl)cc1Cl` the Potency was 14.6 µM (active). In the case of `O=C(c1ccccc1)N1CCN(c2ccc([N+](=O)[O-])c(NCc3ccco3)c2)CC1`, the Potency is reported as 16.4 µM (active). In the case of `O=C1c2ccccc2S(=O)(=O)c2cc(N3CCN(c4ccccn4)CC3)ccc21`, the “activity change, negative = growth inhibition” value is reported as -5.63%. For `O=c1ccn([C@@H]2O[C@H](COP(=O)(O)OP(=O)(O)OP(=O)(O)O)[C@@H](O)[C@H]2O)c(=O)[nH]1`, the “activity change, negative = growth inhibition” value was -7.87%. With `NC(=O)NCCCC(=O)O` the “activity change, negative = growth inhibition” value was 25.5%. For `NC(=O)c1ccsc1NC(=O)c1ccco1`, the “activity change, negative = growth inhibition” value was -9.46%. For `Cc1cccc(C)c1OCCN1CCOCC1`, the “activity change, negative = growth inhibition” value was -24.1%. For `CCCCCCOc1ccc(OC(=O)c2cccnc2)cc1`, the Potency was 13 µM (active). In the case of `NC1=NC2(CCCCC2)N(c2ccc(F)cc2F)C(N)=N1`, the “activity change, negative = growth inhibition” value is reported as -19.6%. In the case of `COc1ccc(S(=O)(=O)NC(C)C(=O)N2CCCCCC2)cc1` (stereo not given), the “activity change, negative = growth inhibition” value is reported as 12.3%. With `CCC(Sc1nc2n[nH]c(C)c2c(=N)n1-c1ccccc1Cl)C(=O)N(CC)CC` (stereo not given) the Potency was 16.4 µM (active). In the case of `COC(=O)c1cc2nc(-c3ccccc3)cc(C(F)(F)F)n2n1`, the “activity change, negative = growth inhibition” value is reported as -1.82%. For `CC1(C)CC(=O)C(C2=NC(C)(C)Cc3ccccc32)=C(O)C1`, the “activity change, negative = growth inhibition” value was -29.5%. For `COc1ccc(-c2nc3scc(CCNS(=O)(=O)c4cc(F)ccc4OC)n3n2)cc1OC`, the Potency was 20.6 µM (active). In the case of `Cc1ccc(N2CCN(/N=C/c3cccs3)CC2)cc1`, the “activity change, negative = growth inhibition” value is reported as -15.1%. For `Cc1ccc(NC(=O)c2cc([N+](=O)[O-])ccc2Cl)c(O)c1`, the “activity change, negative = growth inhibition” value was -26.4%. For `CCOC(=O)N1CCN(C(c2ccnc3ccccc23)c2nnnn2-c2c(C)cccc2C)CC1` (stereo not given), the “activity change, negative = growth inhibition” value was -23%. In the case of `Cn1c(SCC(=O)c2ccc(F)cc2)nnc1-c1ccccn1`, the “activity change, negative = growth inhibition” value is reported as -24.7%. In the case of `COc1ccc(NC(=O)CSc2nnc(Cc3ccccc3)c(=O)n2N)cc1`, the “activity change, negative = growth inhibition” value is reported as -10.7%. In the case of `O=C(O)c1ccccc1C(=O)NC1=NN(c2ccccc2)CC1`, the Potency is reported as “inactive”. In the case of `COc1cc(/C=N/N=C(\N)c2nonc2N)cc(OC)c1OC`, the “activity change, negative = growth inhibition” value is reported as -1.42%. For `CS(=O)(=O)N(Cc1ccccc1)c1ccc(C(=O)NN=C2CCCCCC2)cc1`, the “activity change, negative = growth inhibition” value was -12%. For `O=C1N=C2SCCN2/C1=C\c1c(Cl)cccc1Cl`, the “activity change, negative = growth inhibition” value was -11.7%. In the case of `O=C1c2oc3ccccc3c(=O)c2C(c2cccc(O)c2)N1c1ccccn1` (stereo not given), the Potency is reported as 20.6 µM (active). In the case of `O=C(NCC(O)c1ccc([N+](=O)[O-])cc1)C1CCCCC1` (stereo not given), the “activity change, negative = growth inhibition” value is reported as 13.8%. With `Cc1ccccc1C1=N/C(=C/c2cccnc2)C(=O)O1` the “activity change, negative = growth inhibition” value was -15.2%. In the case of `CCC(C)(C)NC(=O)C(c1ccc(O)cc1)N(Cc1ccco1)C(=O)CCC(=O)Nc1ccccn1` (stereo not given), the “activity change, negative = growth inhibition” value is reported as -15.2%. With `O=C(O)c1cccc(S(=O)(=O)N2CC=C(c3ccccc3)CC2)c1` the “activity change, negative = growth inhibition” value was 5.52%. In the case of `COc1cccc(N2CC(NC(=O)/C=C\c3ccccc3)CC2=O)c1` (stereo not given), the “activity change, negative = growth inhibition” value is reported as -25.4%. With `CN(C)CCCNC(=S)N1CCC(c2nc3ccccc3[nH]2)CC1` the “activity change, negative = growth inhibition” value was 10.9%. With `NC(=O)c1ncn([C@@H]2O[C@H](CNCc3cnc(N4CCOCC4)s3)[C@@H](O)[C@H]2O)n1` the “activity change, negative = growth inhibition” value was -4.59%. With `O=C1c2ccccc2C(Nc2ccc3c(c2)OCCO3)N1Cc1ccco1` (stereo not given) the Potency was 14.6 µM (active). In the case of `CCn1c(CNC(=O)c2ccco2)nnc1SCC(=O)Nc1cccc(F)c1`, the “activity change, negative = growth inhibition” value is reported as 25.7%. For `CC(=O)c1ccc(NC(=O)C(C)NCc2ccc(Cl)cc2)cc1` (stereo not given), the “activity change, negative = growth inhibition” value was -2.9%. In the case of `O=C(COc1ccc(/C=N/NC(=O)c2ccc(O)cc2)cc1)Nc1ccc([N+](=O)[O-])cc1`, the “activity change, negative = growth inhibition” value is reported as -17.6%. In the case of `CCOC(=O)C1C(c2ccc(O)cc2)NC(=O)NC1(O)C(F)(F)F` (stereo not given), the “activity change, negative = growth inhibition” value is reported as 16.9%. In the case of `Cc1cc(C)cc(-c2nnc(SCC(=O)NC3CC3)o2)c1`, the “activity change, negative = growth inhibition” value is reported as -2.32%. For `Cc1ccc(-n2c(=O)c(C#N)cc3c(=O)n4ccccc4nc32)cc1C`, the Potency was 23.1 µM (active). In the case of `O=S(=O)(NCC(c1ccco1)N1CCOCC1)c1cc(F)ccc1F` (stereo not given), the “activity change, negative = growth inhibition” value is reported as -9.31%. In the case of `O=P(O)(CP(=O)(c1ccccc1)c1ccccc1)c1ccccc1`, the “activity change, negative = growth inhibition” value is reported as 5.73%. With `O=c1c2ccccc2nc(CSc2nnnn2-c2ccccc2)n1-c1ccccc1` the “activity change, negative = growth inhibition” value was -16.9%. For `O=C(CC(NS(=O)(=O)c1ccc(Cl)cc1)c1ccco1)NC1CCCC1` (stereo not given), the “activity change, negative = growth inhibition” value was -3.48%. For `Cc1ccnc(NC(=O)CCC(=O)N(CC(=O)NCCc2ccccc2)Cc2cccs2)c1`, the “activity change, negative = growth inhibition” value was -11.8%. For `Cc1ccc(NC(=O)c2csc3c2CCCC3)cc1`, the “activity change, negative = growth inhibition” value was -10.6%. For `CCN(Cc1cc2cc(C)ccc2[nH]c1=O)S(=O)(=O)c1ccccc1`, the “activity change, negative = growth inhibition” value was -13%. In the case of `COC(=O)CCNc1ccc2c(c1)OCCO2`, the “activity change, negative = growth inhibition” value is reported as -12.9%. In the case of `CCC(Sc1nnc(-c2ccc(OC)cc2)c(-c2ccc(OC)cc2)n1)C(=O)NC1CCCCC1` (stereo not given), the Potency is reported as 13 µM (active). In the case of `COc1ccc(Sc2nc(-c3ccccc3)ncc2OC)cc1`, the “activity change, negative = growth inhibition” value is reported as -5.11%. For `Cc1c(/C=N\NC(=O)c2cc3ccccc3o2)c2ccccc2n1C`, the Potency was 3.66 µM (active). With `COc1cccc(C(=O)NNC(=O)c2cccc(F)c2)c1` the “activity change, negative = growth inhibition” value was -17%. With `COCCNC(=O)c1ccc2c(c1)N=C(C)c1cc(C)ccc1S2` the Potency was 0.461 µM (active). With `CC(=O)c1ccc(S(=O)(=O)N2CCN(C(=O)/C=C/c3ccc4ccccc4n3)CC2)cc1` the “activity change, negative = growth inhibition” value was -17.9%. In the case of `C=CCSc1nnc(NC(=O)c2ccc(NC(C)=O)cc2)s1`, the “activity change, negative = growth inhibition” value is reported as 0.0104%. In the case of `Cc1cccc(C(=O)Nc2ccc(C(=O)/C=C/c3cccs3)cc2)c1`, the Potency is reported as 16.4 µM (active). With `CN1C(=O)/C(=N/OC(=O)c2ccccc2Br)c2ccccc21` the “activity change, negative = growth inhibition” value was -28.5%.
